In PubChem BioAssay AID1159580 (chemical genetic matrix, 2015):
In all, about 5,500 compounds went through this assay and about 2,000 (36%) were called active. Another 18% or so got no clear call; they are omitted. Rule as the data show it: active = normalized growth mostly below about 0.91 (no sharp cut-off); inconclusive = no clear call, values can overlap the other calls; inactive = mostly above about 0.92. Some of the results follow.

Experiment: chemical genetic growth profiling, strain panel (AID 1159580);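 also: tested at 20 µM; growth read once vehicle control cultures reached saturation at 30 °C; 1 = growth at the plate median or of vehicle wells; lower values mean less growth of the strain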
Details: growth OD

Measured: normalized growth

COc1ccc2c(c1)c(CC(=O)OCC(=O)O)c(C)n2C(=O)c1ccc(Cl)cc1
inactive: S. cerevisiae deletion strains, locus YJR075W, strain HOC1, hits give low values 1.03 | S. cerevisiae deletion strains, locus YKL009W, strain mrt4, hits give low values 0.951 | S. cerevisiae deletion strains, locus YKL068W, hits give low values 1.01 | S. cerevisiae deletion strains, locus YKL085W, strain MDH1 (second series), hits give low values 0.984 | S. cerevisiae deletion strains, locus YKL085W, strain MDH1, hits give low values 0.984 | S. cerevisiae deletion strains, locus YKL160W, strain elf1, hits give low values 0.99 | S. cerevisiae deletion strains, locus YKL190W, strain CNB1, hits give low values 1.01 | S. cerevisiae deletion strains, locus YKR001C, strain vps1, hits give low values 1.02 | S. cerevisiae deletion strains, locus YKR026C, strain gcn3, hits give low values 0.991 | S. cerevisiae deletion strains, locus YKR091W, strain srl3, hits give low values 1 | S. cerevisiae deletion strains, locus YLL001W, strain dnm1, hits give low values 0.958 | S. cerevisiae deletion strains, locus YLL026W, hits give low values 0.997 | S. cerevisiae deletion strains, locus YLL041C, strain sdh2, hits give low values 0.995 | S. cerevisiae deletion strains, locus YLR027C, strain aat2, hits give low values 0.971 | S. cerevisiae deletion strains, locus YLR039C, strain RIC1, hits give low values 1.03 | S. cerevisiae deletion strains, locus YLR058C, strain SHM2, hits give low values 1.02 | S. cerevisiae deletion strains, locus YLR102C, strain apc9, hits give low values 1.01 | S. cerevisiae deletion strains, locus YLR113W, strain HOG1, hits give low values 0.991 | S. cerevisiae deletion strains, locus YLR221C, strain rsa3, hits give low values 0.998 | S. cerevisiae deletion strains, locus YLR258W, strain gsy2, hits give low values 1 | S. cerevisiae deletion strains, locus YLR262C, strain YPT6 (second series), hits give low values 0.99 | S. cerevisiae deletion strains, locus YLR262C, strain YPT6, hits give low values 1.03 | S. cerevisiae deletion strains, locus YLR268W, strain sec22, hits give low values 1.06 | S. cerevisiae deletion strains, locus YLR320W, strain mms22, hits give low values 1.01 | S. cerevisiae deletion strains, locus YLR330W, strain CHS5, hits give low values 1.01 | S. cerevisiae deletion strains, locus YLR342W, strain FKS1 (second series), hits give low values 1.02 | S. cerevisiae deletion strains, locus YLR342W, strain FKS1, hits give low values 0.971 | S. cerevisiae deletion strains, locus YLR357W, strain rsc2, hits give low values 0.946 | S. cerevisiae deletion strains, locus YLR370C, strain arc18, hits give low values 0.983 | S. cerevisiae deletion strains, locus YLR371W, strain rom2, hits give low values 1.02 | S. cerevisiae deletion strains, locus YLR384C, strain iki3, hits give low values 0.982 | S. cerevisiae deletion strains, locus YLR418C, strain cdc73, hits give low values 1.03 | S. cerevisiae deletion strains, locus YML016C, strain PPZ1, hits give low values 1 | S. cerevisiae deletion strains, locus YML032C, strain rad52, hits give low values 1.02 | S. cerevisiae deletion strains, locus YML120C, strain ndi1, hits give low values 0.982 | S. cerevisiae deletion strains, locus YML124C, strain tub3, hits give low values 1.02 | S. cerevisiae deletion strains, locus YMR058W, strain fet3, hits give low values 0.995 | S. cerevisiae deletion strains, locus YMR078C, strain ctf18, hits give low values 1.01 | S. cerevisiae deletion strains, locus YMR125W, strain sto1, hits give low values 1 | S. cerevisiae deletion strains, locus YMR129W, hits give low values 1.01 | S. cerevisiae deletion strains, locus YMR205C, strain PFK2, hits give low values 0.976 | S. cerevisiae deletion strains, locus YMR223W, strain ubp8, hits give low values 1.02 | S. cerevisiae deletion strains, locus YMR231W, strain pep5, hits give low values 0.991 | S. cerevisiae deletion strains, locus YMR263W, strain SAP30, hits give low values 1.02 | S. cerevisiae deletion strains, locus YMR307W, strain GAS1, hits give low values 1.04 | S. cerevisiae deletion strains, locus YNL067W, strain RPL9B, hits give low values 1.03 | S. cerevisiae deletion strains, locus YNL071W, strain lat1, hits give low values 1.01 | S. cerevisiae deletion strains, locus YNL128W, strain TEP1, hits give low values 1.02 | S. cerevisiae deletion strains, locus YNL153C, strain GIM3, hits give low values 1.02 | S. cerevisiae deletion strains, locus YNL183C, strain NPR1, hits give low values 0.868 | S. cerevisiae deletion strains, locus YNL209W, strain ssb2, hits give low values 1.01 | S. cerevisiae deletion strains, locus YNL233W, strain BNI4, hits give low values 1.02 | S. cerevisiae deletion strains, locus YNL248C, strain rpa49, hits give low values 1.03 | S. cerevisiae deletion strains, locus YNL250W, strain rad50, hits give low values 1.02 | S. cerevisiae deletion strains, locus YNL271C, strain bni1, hits give low values 1.02 | S. cerevisiae deletion strains, locus YNL298W, strain CLA4, hits give low values 0.998 | S. cerevisiae deletion strains, locus YNL307C, strain MCK1, hits give low values 1.02 | S. cerevisiae deletion strains, locus YNL322C, strain KRE1 (second series), hits give low values 1.01 | S. cerevisiae deletion strains, locus YNL322C, strain KRE1, hits give low values 1.01 | S. cerevisiae deletion strains, locus YNR049C, strain mso1, hits give low values 0.995 | S. cerevisiae deletion strains, locus YNR052C, strain pop2, hits give low values 1 | S. cerevisiae deletion strains, locus YOL006C, strain TOP1, hits give low values 1.11 | S. cerevisiae deletion strains, locus YOL012C, strain htz1 0.843 | S. cerevisiae deletion strains, locus YOL147C, strain pex11, hits give low values 1.02 | S. cerevisiae deletion strains, locus YOR001W, strain rrp6, hits give low values 0.969 | S. cerevisiae deletion strains, locus YOR061W, strain CKA2, hits give low values 1.01 | S. cerevisiae deletion strains, locus YOR069W, strain VPS5, hits give low values 1.01 | S. cerevisiae deletion strains, locus YOR070C, strain gyp1, hits give low values 1.01 | S. cerevisiae deletion strains, locus YOR080W, strain dia2, hits give low values 0.976 | S. cerevisiae deletion strains, locus YOR083W, strain WHI5, hits give low values 0.951 | S. cerevisiae deletion strains, locus YOR106W, strain vam3, hits give low values 0.975 | S. cerevisiae deletion strains, locus YOR136W, strain idh2, hits give low values 1.02 | S. cerevisiae deletion strains, locus YOR144C, strain elg1, hits give low values 1.02 | S. cerevisiae deletion strains, locus YOR184W, strain ser1, hits give low values 1.02 | S. cerevisiae deletion strains, locus YOR231W, strain MKK1, hits give low values 0.97 | S. cerevisiae deletion strains, locus YOR265W, strain rbl2, hits give low values 1 | S. cerevisiae deletion strains, locus YOR270C, strain vph1, hits give low values 1 | S. cerevisiae deletion strains, locus YOR290C, strain snf2, hits give low values 1.02 | S. cerevisiae deletion strains, locus YOR316C, strain cot1, hits give low values 1.02 | S. cerevisiae deletion strains, locus YPL051W, strain arl3, hits give low values 0.998 | S. cerevisiae deletion strains, locus YPL055C, strain LGE1, hits give low values 1.02 | S. cerevisiae deletion strains, locus YPL078C, strain atp4, hits give low values 0.986 | S. cerevisiae deletion strains, locus YPL106C, strain sse1, hits give low values 1.02 | S. cerevisiae deletion strains, locus YPL240C, strain hsp82, hits give low values 0.982 | S. cerevisiae deletion strains, locus YPL241C, strain CIN2, hits give low values 1 | S. cerevisiae deletion strains, locus YPL256C, strain CLN2, hits give low values 0.963 | S. cerevisiae deletion strains, locus YPR119W, strain clb2, hits give low values 1.01 | S. cerevisiae deletion strains, locus YPR141C, strain kar3, hits give low values 1.02 | S. cerevisiae deletion strains, locus YPR163C, strain tif3, hits give low values 1.02 | S. cerevisiae deletion strains, locus YPR167C, strain met16, hits give low values 1.01 | S. cerevisiae deletion strains, strain wtn01, hits give low values 1.02 | S. cerevisiae strains, strain wild type, hits give low values 1.01
